# Test results published in PubChem BioAssay.
# Values joined by “and” are separate entries in the source; they are usually repeats but may differ in a detail not shown here. Equal entries are not always repeated. Active and inactive are the calls of the source. How the calls were made is not given here.
# Test system: Botulinum neurotoxin type F light chain protease (Clostridium botulinum)
# Experiment: Clostridium botulinum type F light chain protease inhibitors, microsphere substrate cleavage, validation (AID 588459)
# Details: multiplex microsphere protease substrate cleavage assay, flow cytometry; at 10 µM; stronger effect = higher value
row,Structure (SMILES),inhibition
1,CCOC(=O)/C=C1\NC(C)(C)Cc2cc(OC)c(OC)cc21,0.2% (inactive)
2,COc1ccc2cc[nH]c2c1,-1.5% (inactive)
3,CC(C)(C)n1c(=O)[nH]c2c(c1=O)CCC2,1.8% (inactive)
4,CC(=O)OCC[N+](C)(C)C,-3.2% (inactive) and 0.5% (inactive)
5,COc1cc2c(cc1OC)C(=S)NC(C)(C)C2,2.8% (inactive)
6,CCN(CC)C(=O)c1ccc(O)c(OC)c1,-2.8% (inactive)
7,Cc1cccc(Oc2coc3cc(OC(=O)c4cncc(Br)c4)ccc3c2=O)c1,2.1% (inactive)
8,COC1CCN(Cc2cn(Cc3ccccc3)nc2-c2cc3ccccc3o2)CC1,2% (inactive)
9,COc1cccc2cc(-c3ccccc3)c(=O)oc12,-1.9% (inactive)
10,CC(=O)CC(c1ccc([N+](=O)[O-])cc1)c1c(O)c2ccccc2oc1=O (stereo not drawn),0.7% (inactive)
11,CC[n+]1ccc2cc(OC)c(OC)cc2c1Cc1ccc(OC)c(OC)c1,-0.2% (inactive)
12,CN=C(NC#N)NCCSCc1nc[nH]c1C,-0.4% (inactive)
13,CCc1cccc(OC2OC(CO)C(O)C(O)C2NC(C)=O)c1 (stereo not drawn),-0.7% (inactive)
14,CC(=O)/C=C/c1ccc(C)o1,3.8% (inactive)
15,CCCCOc1ccc(OCCCN2CCOCC2)cc1,-1.1% (inactive)
16,Nc1nnc(-c2cccc(Cl)c2Cl)c(N)n1,1.3% (inactive)
17,Cc1cc(OC(C(=O)O)c2ccccc2)c2c(C)c(Cc3ccccc3)c(=O)oc2c1 (stereo not drawn),2% (inactive)
18,O=c1nc2sc3ccccc3n2c(=O)n1-c1ccc(Cl)cc1,0.3% (inactive)
